Data on 1 sequence can be found in publication PMC7862700, “An all-to-all approach to the identification of sequence-specific readers for epigenetic DNA modifications on cytosine”.

Common to all, as to assay: DAPPL (digital affinity profiling via proximity ligation, sequencing); 10 mM Tris-HCl pH 7.5, 50 mM NaCl, 1 mM DTT, 4% glycerol, room temperature, 30 min; GST-TFs on glutathione beads, 16-mer random dsDNA library, 0.1% formaldehyde crosslink after washing; high values mean tight binding
For one assay, the target named is T1, FEV (Homo sapiens, UniProt Q99581 1-238).
T1 sequence: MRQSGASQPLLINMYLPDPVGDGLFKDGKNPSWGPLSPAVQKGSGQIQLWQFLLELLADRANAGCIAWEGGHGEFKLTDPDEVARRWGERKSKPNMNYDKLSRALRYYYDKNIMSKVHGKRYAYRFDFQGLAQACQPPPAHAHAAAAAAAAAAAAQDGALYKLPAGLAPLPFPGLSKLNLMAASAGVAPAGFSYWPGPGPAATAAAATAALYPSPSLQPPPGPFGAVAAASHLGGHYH
As to conditions: protein: recombinant; tags: N-terminal GST; dsDNA, one strand shown. A digest of the protocol: (§1)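 Beads coated with glutathione captured GST-fused human transcription factors that had been expressed in yeast, and the factors were then given DNA barcodes and pooled with a tag-only sample. The pools were incubated with 200 nmole of a random double-stranded 16-mer DNA library in Tris/NaCl/DTT/glycerol buffer for 30 min at room temperature, washed, crosslinked with 0.1% formaldehyde and proximity-ligated with BsaI/T4 ligase at 37 °C for 1 h. PCR amplification and Illumina NextSeq500 sequencing came last. Binding signal is each hexamer's read frequency for a factor divided by its frequency for the tag-only sample.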

The next assay concerns the target ETV5 (Homo sapiens, UniProt P41161 1-510). To be noted: protein: recombinant; tags: N-terminal GST; dsDNA, one strand shown. A digest of the protocol: as §1
The target in a further assay is HSF1 (Homo sapiens, UniProt Q00613 1-529). As to conditions: protein: recombinant; tags: N-terminal GST; chain copies: 3; dsDNA, one strand shown. The procedure, abridged: as §1
The next assay deals with T2, SPIC (Homo sapiens, UniProt Q8N5J4 1-248).
T2 sequence: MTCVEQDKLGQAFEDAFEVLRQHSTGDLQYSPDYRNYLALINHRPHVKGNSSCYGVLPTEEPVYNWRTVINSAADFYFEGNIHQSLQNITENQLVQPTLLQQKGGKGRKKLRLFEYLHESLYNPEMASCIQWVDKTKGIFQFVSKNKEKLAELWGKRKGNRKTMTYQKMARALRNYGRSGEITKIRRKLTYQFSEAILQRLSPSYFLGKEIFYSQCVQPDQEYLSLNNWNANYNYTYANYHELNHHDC
To be noted: protein: recombinant; tags: N-terminal GST; dsDNA, one strand shown. The procedure, abridged:
as §1

The next assay concerns the target ELF4 (Homo sapiens, UniProt Q99607 1-663). To be noted: protein: recombinant; tags: N-terminal GST; dsDNA, one strand shown. A digest of the protocol: as §1
The target in another assay is T3, ELK4 (Homo sapiens, UniProt P28324-2 1-405).
T3 sequence: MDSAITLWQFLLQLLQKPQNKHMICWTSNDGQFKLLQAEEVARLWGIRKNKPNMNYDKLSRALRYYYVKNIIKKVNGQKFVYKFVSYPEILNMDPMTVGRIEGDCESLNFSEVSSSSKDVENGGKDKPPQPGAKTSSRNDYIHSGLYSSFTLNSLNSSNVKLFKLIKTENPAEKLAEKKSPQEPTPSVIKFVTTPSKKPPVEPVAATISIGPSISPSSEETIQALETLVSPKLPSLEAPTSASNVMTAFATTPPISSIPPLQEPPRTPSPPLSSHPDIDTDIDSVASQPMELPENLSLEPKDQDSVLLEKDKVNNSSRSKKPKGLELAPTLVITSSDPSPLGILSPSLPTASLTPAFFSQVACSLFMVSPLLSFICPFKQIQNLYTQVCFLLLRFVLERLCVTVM
To be noted: protein: recombinant; tags: N-terminal GST; dsDNA, one strand shown. The procedure, abridged: as §1

In a further assay the target is T4, ETV2 (Homo sapiens, UniProt O00321 1-342).
T4 sequence: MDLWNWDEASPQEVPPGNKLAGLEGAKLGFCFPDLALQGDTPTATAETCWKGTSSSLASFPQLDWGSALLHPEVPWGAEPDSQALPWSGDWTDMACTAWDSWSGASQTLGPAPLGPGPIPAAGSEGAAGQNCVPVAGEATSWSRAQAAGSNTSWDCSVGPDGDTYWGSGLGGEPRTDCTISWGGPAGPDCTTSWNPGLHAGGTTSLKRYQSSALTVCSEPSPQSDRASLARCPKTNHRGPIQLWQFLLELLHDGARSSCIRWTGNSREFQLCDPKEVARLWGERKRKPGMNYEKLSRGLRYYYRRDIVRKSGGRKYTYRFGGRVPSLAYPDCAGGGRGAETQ
As to conditions: protein: recombinant; tags: N-terminal GST; dsDNA, one strand shown. The procedure, abridged:
as §1

A further assay deals with T5, ELF3 (Homo sapiens, UniProt P78545 1-371).
T5 sequence: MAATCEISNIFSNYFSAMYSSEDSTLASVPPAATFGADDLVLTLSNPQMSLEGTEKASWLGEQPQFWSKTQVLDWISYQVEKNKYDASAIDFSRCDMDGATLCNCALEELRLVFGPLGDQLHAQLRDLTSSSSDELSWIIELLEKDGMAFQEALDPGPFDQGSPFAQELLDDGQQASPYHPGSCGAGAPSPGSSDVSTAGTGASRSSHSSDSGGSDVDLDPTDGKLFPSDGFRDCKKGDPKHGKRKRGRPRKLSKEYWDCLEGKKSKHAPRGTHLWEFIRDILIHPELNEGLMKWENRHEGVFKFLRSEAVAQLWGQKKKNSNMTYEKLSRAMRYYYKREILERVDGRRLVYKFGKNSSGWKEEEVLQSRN
To be noted: protein: recombinant; tags: N-terminal GST; dsDNA, one strand shown. A digest of the protocol:
as §1

The target of another assay is CRX (Homo sapiens, UniProt O43186 1-299). As to conditions: protein: recombinant; tags: N-terminal GST; dsDNA, one strand shown. The procedure, abridged:
as §1

Another assay deals with ETV1 (Homo sapiens, UniProt P50549 1-477). As to conditions: protein: recombinant; tags: N-terminal GST; dsDNA, one strand shown. A digest of the protocol: as §1
The target of another assay is T6, ERF (Homo sapiens, UniProt P50548 1-548).
T6 sequence: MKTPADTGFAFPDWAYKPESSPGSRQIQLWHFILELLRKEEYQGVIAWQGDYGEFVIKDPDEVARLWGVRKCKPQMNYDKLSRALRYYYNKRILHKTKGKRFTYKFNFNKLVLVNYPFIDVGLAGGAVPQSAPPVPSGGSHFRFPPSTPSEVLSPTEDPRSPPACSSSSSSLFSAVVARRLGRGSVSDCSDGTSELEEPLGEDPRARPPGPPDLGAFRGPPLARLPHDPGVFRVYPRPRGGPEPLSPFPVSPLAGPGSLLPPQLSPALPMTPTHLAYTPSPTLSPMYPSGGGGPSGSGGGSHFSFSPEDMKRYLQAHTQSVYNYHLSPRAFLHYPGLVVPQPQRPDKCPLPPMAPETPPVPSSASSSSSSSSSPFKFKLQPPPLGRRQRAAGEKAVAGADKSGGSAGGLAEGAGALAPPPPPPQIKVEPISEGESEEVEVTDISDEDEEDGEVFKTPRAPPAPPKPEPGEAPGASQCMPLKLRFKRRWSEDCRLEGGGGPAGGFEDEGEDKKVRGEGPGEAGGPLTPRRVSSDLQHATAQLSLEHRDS
To be noted: protein: recombinant; tags: N-terminal GST; dsDNA, one strand shown. The procedure, abridged:
as §1

A further assay concerns the target T7, ETV3L (Homo sapiens, UniProt Q6ZN32 1-361).
T7 sequence: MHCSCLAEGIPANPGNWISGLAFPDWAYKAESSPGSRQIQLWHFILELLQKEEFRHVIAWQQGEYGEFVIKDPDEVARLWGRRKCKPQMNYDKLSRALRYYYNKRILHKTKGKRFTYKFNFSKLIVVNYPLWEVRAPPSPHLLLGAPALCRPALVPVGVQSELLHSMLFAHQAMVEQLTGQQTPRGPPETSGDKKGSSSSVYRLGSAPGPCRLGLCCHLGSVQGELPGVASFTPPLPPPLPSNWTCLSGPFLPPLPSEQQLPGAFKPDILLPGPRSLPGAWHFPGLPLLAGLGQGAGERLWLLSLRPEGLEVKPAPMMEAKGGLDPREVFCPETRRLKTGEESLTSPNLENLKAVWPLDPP
As to conditions: protein: recombinant; tags: N-terminal GST; dsDNA, one strand shown. A digest of the protocol: as §1

In the next assay the target is T8, ETS2 (Homo sapiens, UniProt P15036 1-469).
T8 sequence: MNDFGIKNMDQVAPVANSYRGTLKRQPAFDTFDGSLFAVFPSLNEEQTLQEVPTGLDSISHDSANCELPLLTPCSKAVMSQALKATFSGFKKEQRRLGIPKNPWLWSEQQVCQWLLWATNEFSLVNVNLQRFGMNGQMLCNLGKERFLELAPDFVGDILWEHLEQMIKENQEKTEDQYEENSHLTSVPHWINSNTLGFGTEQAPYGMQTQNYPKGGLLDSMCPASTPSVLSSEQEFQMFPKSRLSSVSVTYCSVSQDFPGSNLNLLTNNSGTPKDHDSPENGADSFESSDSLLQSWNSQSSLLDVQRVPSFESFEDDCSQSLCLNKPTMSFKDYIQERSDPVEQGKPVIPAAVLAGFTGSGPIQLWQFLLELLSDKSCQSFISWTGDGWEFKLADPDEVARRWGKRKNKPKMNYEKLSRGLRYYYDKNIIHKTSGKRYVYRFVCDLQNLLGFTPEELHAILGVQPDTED
As to conditions: protein: recombinant; tags: N-terminal GST; dsDNA, one strand shown. The procedure, abridged: as §1

For another assay, the target named is T9, SPDEF (Homo sapiens, UniProt O95238 1-335).
T9 sequence: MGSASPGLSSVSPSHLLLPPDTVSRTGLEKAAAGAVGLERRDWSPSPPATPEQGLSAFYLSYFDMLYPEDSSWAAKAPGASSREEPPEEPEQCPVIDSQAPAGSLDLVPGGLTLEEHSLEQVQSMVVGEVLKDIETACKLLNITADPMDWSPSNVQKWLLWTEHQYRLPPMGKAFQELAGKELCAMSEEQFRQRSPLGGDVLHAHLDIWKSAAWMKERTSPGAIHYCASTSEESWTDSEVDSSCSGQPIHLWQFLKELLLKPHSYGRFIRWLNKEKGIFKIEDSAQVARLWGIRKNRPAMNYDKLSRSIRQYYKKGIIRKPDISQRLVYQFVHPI
To be noted: protein: recombinant; tags: N-terminal GST; dsDNA, one strand shown. A digest of the protocol:
as §1

In a further assay the target is T10, ETV7 (Homo sapiens, UniProt Q9Y603 1-341).
T10 sequence: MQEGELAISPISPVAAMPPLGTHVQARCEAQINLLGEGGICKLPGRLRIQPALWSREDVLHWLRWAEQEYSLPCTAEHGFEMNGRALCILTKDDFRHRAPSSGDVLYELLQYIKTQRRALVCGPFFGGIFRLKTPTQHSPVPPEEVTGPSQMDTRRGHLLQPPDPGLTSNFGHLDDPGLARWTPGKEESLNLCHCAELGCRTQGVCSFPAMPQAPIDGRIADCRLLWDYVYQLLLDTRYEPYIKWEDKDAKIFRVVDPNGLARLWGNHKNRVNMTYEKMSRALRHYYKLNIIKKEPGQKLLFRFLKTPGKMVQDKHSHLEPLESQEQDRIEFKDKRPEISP
To be noted: protein: recombinant; tags: N-terminal GST; dsDNA, one strand shown. A digest of the protocol:
as §1

For the next assay, the target named is T11, ELF5 (Homo sapiens, UniProt Q9UKW6-2 1-255).
T11 sequence: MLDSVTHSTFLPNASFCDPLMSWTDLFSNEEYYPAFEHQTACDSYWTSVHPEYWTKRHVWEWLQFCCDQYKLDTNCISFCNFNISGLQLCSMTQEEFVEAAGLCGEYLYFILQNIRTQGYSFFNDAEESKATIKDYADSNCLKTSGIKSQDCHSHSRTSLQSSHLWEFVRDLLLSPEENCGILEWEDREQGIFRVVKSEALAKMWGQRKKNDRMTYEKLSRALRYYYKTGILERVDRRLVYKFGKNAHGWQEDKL
As to conditions: protein: recombinant; tags: N-terminal GST; dsDNA, one strand shown. A digest of the protocol: as §1

The next assay deals with T12, ETV3 (Homo sapiens, UniProt P41162-2 1-143).
T12 sequence: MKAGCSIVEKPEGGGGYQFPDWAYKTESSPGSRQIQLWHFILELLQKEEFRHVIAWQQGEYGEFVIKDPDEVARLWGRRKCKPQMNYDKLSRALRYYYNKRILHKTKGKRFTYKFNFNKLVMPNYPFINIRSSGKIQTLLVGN
As to conditions: protein: recombinant; tags: N-terminal GST; dsDNA, one strand shown. The procedure, abridged: as §1

The target in another assay is ETV6 (Homo sapiens, UniProt P41212 1-452). As to conditions: protein: recombinant; tags: N-terminal GST; dsDNA, one strand shown. The procedure, abridged: as §1
Chain of ETV6 (P41212 whole entry): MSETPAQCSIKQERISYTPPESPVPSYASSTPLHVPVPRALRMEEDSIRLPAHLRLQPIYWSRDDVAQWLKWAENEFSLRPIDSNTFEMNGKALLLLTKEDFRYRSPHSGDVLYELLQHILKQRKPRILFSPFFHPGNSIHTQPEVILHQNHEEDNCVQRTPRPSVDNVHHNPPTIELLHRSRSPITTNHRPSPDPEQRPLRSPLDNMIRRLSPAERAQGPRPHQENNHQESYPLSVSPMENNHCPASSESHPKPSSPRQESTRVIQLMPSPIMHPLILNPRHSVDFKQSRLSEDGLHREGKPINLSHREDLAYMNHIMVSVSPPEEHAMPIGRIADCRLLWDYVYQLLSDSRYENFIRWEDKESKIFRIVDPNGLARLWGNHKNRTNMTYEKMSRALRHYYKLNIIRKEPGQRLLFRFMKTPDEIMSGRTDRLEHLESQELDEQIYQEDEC

Chain of ETV5 (P41161 whole entry): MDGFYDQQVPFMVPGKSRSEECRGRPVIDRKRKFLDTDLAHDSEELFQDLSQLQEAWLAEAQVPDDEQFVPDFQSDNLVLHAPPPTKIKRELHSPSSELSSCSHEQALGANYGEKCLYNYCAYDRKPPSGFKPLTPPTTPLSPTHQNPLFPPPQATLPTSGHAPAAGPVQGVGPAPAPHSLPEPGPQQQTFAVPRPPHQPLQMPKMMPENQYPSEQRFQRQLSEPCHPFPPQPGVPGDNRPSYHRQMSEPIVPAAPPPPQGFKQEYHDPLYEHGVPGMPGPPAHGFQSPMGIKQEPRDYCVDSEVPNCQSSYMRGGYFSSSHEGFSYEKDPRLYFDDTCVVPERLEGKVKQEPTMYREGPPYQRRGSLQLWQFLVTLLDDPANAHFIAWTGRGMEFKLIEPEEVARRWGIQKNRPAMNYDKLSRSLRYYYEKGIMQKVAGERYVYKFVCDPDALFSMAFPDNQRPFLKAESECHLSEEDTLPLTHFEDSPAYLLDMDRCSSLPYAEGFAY
Chain of ELF4 (Q99607 whole entry): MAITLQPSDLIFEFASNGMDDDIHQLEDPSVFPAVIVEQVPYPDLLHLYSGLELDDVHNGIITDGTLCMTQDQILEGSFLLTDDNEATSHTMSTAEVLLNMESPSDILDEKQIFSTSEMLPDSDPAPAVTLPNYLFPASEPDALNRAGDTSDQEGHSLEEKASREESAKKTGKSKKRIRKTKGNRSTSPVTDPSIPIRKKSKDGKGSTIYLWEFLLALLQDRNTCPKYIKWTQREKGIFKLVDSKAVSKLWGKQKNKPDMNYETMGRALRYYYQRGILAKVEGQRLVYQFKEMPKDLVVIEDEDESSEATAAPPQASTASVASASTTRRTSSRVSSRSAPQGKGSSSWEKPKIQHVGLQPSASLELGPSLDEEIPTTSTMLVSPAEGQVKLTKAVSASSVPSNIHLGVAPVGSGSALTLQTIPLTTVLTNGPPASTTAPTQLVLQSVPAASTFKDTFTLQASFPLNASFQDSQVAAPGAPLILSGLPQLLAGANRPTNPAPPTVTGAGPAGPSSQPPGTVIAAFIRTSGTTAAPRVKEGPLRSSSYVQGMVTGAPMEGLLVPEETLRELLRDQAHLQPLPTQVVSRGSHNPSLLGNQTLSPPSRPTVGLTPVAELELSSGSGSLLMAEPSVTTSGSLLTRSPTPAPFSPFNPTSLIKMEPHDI
Chain of ETV1 (P50549 whole entry): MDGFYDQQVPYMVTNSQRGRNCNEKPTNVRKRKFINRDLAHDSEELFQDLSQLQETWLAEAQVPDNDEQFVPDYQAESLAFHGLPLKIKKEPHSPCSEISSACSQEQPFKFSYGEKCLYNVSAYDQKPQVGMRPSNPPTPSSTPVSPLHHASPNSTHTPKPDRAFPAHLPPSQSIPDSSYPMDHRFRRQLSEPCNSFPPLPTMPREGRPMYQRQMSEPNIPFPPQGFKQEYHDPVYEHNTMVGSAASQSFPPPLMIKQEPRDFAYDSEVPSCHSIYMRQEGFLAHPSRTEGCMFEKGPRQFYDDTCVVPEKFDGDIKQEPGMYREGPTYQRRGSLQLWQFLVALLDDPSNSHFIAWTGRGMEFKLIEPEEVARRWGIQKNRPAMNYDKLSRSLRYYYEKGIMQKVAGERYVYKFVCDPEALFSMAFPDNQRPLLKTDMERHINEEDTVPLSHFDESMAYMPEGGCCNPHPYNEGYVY
Chain of CRX (O43186 whole entry): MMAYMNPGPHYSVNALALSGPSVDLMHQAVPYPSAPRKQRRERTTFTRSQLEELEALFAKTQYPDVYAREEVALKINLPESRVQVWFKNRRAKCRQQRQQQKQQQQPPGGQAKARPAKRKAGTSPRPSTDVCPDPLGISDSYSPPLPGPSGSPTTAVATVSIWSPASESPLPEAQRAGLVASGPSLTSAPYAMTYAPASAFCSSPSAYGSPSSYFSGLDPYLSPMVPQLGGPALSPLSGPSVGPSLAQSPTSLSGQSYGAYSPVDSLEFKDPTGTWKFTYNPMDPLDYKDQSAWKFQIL
Chain of HSF1 (Q00613 whole entry): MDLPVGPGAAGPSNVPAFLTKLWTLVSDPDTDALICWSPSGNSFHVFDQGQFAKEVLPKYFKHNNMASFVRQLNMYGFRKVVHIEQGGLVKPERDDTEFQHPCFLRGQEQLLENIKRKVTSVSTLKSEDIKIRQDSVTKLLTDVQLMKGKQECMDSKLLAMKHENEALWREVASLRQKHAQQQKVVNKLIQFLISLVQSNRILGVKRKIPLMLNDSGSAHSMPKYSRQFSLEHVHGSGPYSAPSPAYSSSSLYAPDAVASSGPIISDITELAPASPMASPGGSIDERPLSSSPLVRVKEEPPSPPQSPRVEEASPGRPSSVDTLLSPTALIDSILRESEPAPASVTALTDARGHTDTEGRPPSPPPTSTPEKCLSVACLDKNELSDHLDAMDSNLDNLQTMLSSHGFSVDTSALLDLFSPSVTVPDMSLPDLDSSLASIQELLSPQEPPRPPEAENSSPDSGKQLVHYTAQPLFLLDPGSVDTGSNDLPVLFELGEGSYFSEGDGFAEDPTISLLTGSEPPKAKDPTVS

For the sequence CCGACC, the binding signal was 1.71 fold enrichment (6-mer frequency, TF over GST control) with FEV; 1.5 fold enrichment (6-mer frequency, TF over GST control) with ETV5; 1.14 fold enrichment (6-mer frequency, TF over GST control) with HSF1; 1.45 fold enrichment (6-mer frequency, TF over GST control) in the assay with SPIC; 1.54 fold enrichment (6-mer frequency, TF over GST control) with ELF4; 1.61 fold enrichment (6-mer frequency, TF over GST control) with ELK4. For the same sequence, the binding signal in the assay with ETV2 was 1.46 fold enrichment (6-mer frequency, TF over GST control); in the assay with ELF3, 1.63 fold enrichment (6-mer frequency, TF over GST control); with CRX, 1.13 fold enrichment (6-mer frequency, TF over GST control); with ETV1 it was 1.53 fold enrichment (6-mer frequency, TF over GST control); with ERF it was 1.59 fold enrichment (6-mer frequency, TF over GST control); in the assay with ETV3L, 1.67 fold enrichment (6-mer frequency, TF over GST control). The binding signal was 1.49 fold enrichment (6-mer frequency, TF over GST control) in the assay with ETS2; 1.54 fold enrichment (6-mer frequency, TF over GST control) with SPDEF; 1.55 fold enrichment (6-mer frequency, TF over GST control) with ETV7; 1.48 fold enrichment (6-mer frequency, TF over GST control) in the assay with ELF5; 1.46 fold enrichment (6-mer frequency, TF over GST control) with ETV3; 1.67 fold enrichment (6-mer frequency, TF over GST control) with ETV6.
